Laboratory results: PubChem BioAssay (NCATS)
Where “and” joins values, the source holds several entries; their conditions need not be identical. Identical values can stand only once. Inconclusive results are not listed. Unmarked numbers belong to inactive results. Calls of active or inactive are those of the source. Calls come from the whole dose curve; as a rule, active = well fitted curve in the direction sought with a large enough effect; inconclusive = small, poorly fitted or top-dose-only effect, or another doubt; inactive = no such curve, though single readings can be large; an effect the other way counts as inactive or inconclusive.

Columns and labels:
[1] = molecular target: Cellular tumor antigen p53 (Homo sapiens) (UniProt P04637); assay: Primary qHTS for small molecule compounds that upregulate eGFP-tagged delta133p53alpha (in N-terminal) cells. (AID 2060322); details: NCI-H358 eGFP-delta133p53alpha fluorescence, 24 h; activation: hits give high values; note: nearly all actives have a fitted effect of over 75% in size;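 for activation: series mostly up to about 56 µM; 0% = DMSO vehicle and 100% = reference activator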
How it was run: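 NCI-H358 cells pre-induced 24 h with 10 ng/ml doxycycline to express N-terminal eGFP-delta133p53alpha, then dosed 24 h at 37C without doxycycline; fixed, Hoechst-stained, GFP intensity by laser scanning cytometry, normalized to DMSO (0%) and 57.5 uM 5-azacytidine (100%).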

[2] = BET inhibitor-based combinations targeting novel dependencies in MECOM-rearranged (r) AML: SET-2 cell line (AID 2202231); details: SET-2 AML cells viability, CellTiter-Glo luminescence, 48 h; viability: hits give low values, concentration not given here; note: nearly all actives have a fitted effect of over 35% in size;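 for viability: plate controls were DMSO treated cells for no effect and wells without cells for full effect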
How it was run: (§1)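 Each compound was tested at eleven concentrations on cells seeded at 500/well. After two days' incubation, ATP-based luminescence reported viability; responses relative to DMSO and blank wells yielded AUC and cell-line-centred Z-AUC.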

[3] = BET inhibitor-based combinations targeting novel dependencies in MECOM-rearranged (r) AML: UCSD-AML1 cell line (AID 2202235); note: nearly all actives have a fitted effect of over 40% in size
How it was run: (§2)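 First, 500 cells per well were seeded; next, drugs were pinned as 11-point doses; then plates sat 48 hr in the incubator; finally CellTiter-Glo was added and luminescence read, with AUC and Z-AUC computed.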

[4] = BET inhibitor-based combinations targeting novel dependencies in MECOM-rearranged (r) AML: AML-191 cell line (AID 2202236; note: nearly all actives have a fitted effect of over 35% in size)
How it was run: as §1

[5] = BET inhibitor-based combinations targeting novel dependencies in MECOM-rearranged (r) AML: AML-194 cell line (AID 2202237; note: nearly all actives have a fitted effect of over 40% in size)
How it was run: as §1

[6] = BET inhibitor-based combinations targeting novel dependencies in MECOM-rearranged (r) AML: MV-4-11 cell line (AID 2202233); note: nearly all actives have a fitted effect of over 45% in size
How it was run: as §2

[7] = BET inhibitor-based combinations targeting novel dependencies in MECOM-rearranged (r) AML: HNT-34 cell line (AID 2202234); note: nearly all actives have a fitted effect of over 35% in size
How it was run: as §2

[8] = BET inhibitor-based combinations targeting novel dependencies in MECOM-rearranged (r) AML: OCI-AML3 cell line (AID 2202232); details: Potency: OCI-AML3 viability; note: nearly all actives have a fitted effect of over 35% in size
How it was run: as §1
Potency is the fitted concentration of half-maximal effect.

Chain of Cellular tumor antigen p53 (Homo sapiens) (P04637 whole entry, looked up): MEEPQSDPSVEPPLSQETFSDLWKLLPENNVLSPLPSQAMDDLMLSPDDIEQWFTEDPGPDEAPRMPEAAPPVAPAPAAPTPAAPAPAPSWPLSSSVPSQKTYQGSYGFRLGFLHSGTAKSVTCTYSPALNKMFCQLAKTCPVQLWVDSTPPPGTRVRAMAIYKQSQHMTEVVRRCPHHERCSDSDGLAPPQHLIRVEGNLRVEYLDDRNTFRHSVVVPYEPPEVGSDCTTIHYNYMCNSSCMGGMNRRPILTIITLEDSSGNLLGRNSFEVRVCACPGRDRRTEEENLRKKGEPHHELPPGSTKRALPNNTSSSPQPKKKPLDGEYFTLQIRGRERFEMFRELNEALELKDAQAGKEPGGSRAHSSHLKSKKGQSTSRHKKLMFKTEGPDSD

Row | SMILES | activation [1] | viability [2] [%] | Potency [3] | Potency [4] | Potency [5] | Potency [2] | Potency [6] | Potency [7] | Potency [8] | Potency [1]
1 | CCCCOCCOc1nc(-c2ccc(C(=O)O)c(F)c2)sc1C | 13.4% | 85.8 | inactive | 2.63 µM (active) | inactive |  |  |  |  | 
2 | CCN(CC)CCOc1ccc(Cc2ccccc2)cc1 | -6.69% and 6.46% |  |  |  | inactive | 16.6 µM (active) | inactive |  |  | 
3 | O=C(O)CCCCC(CCSCc1ccccc1)SCc1ccccc1 (stereo not drawn) | 1.42% | 107 | inactive | inactive | inactive |  |  | inactive |  | 
4 | COC(=O)Nc1ccc(-c2nc(N3CCOCC3)c3cnn(C4CCN(C(=O)OC)CC4)c3n2)cc1 | 11.3% |  |  |  |  |  | 1.18 µM (active) | 0.742 µM (active) | 4.17 µM (active) | 
5 | Nc1nc(N)nc(-c2cc(Cl)ccc2Cl)n1 | 2.82% and 12% | 105 | inactive | inactive | inactive |  |  | inactive |  | 
6 | COc1ccc(C(=O)CC(=O)c2ccc(C(C)(C)C)cc2)cc1 | -17.5% and -8.43% | 107 | inactive | 20.9 µM (active) |  |  |  |  |  | 
7 | CC(C)OC(=O)C(C(=O)OC(C)C)=C1SC=CS1 | 3.95% and 27.9% | 105 |  | inactive | inactive |  |  | inactive |  | 
8 | NC1=N[C@H]2[C@H](CS[C@H]2CCCCC(=O)O)N1 | -4.3% |  |  | inactive | inactive |  | inactive | inactive | inactive | 
9 | CN1C(=O)c2sccc2N(C)c2nc(Nc3ccc(S(N)(=O)=O)cc3)ncc21 | -6.75% |  | 2.35 µM (active) |  | 2.35 µM (active) |  | 1.05 µM (active) | 0.934 µM (active) | 1.66 µM (active) | 
10 | C[C@]12CCC(=O)C=C1[C@@H]1C[C@@H]1[C@H]1[C@@H]3[C@@H]4C[C@@H]4[C@@]4(CCC(=O)O4)[C@@]3(C)CC[C@@H]12 | -15.3% |  | inactive |  | inactive |  | 16.6 µM (active) |  | 8.33 µM (active) | 
11 | CCC(C)SSc1ncc[nH]1 (stereo not drawn) | -4.29% |  | 7.42 µM (active) | 5.25 µM (active) | 7.42 µM (active) |  | 2.63 µM (active) | 9.34 µM (active) | 8.33 µM (active) | 
12 | CC1=CC(=O)c2ccccc2C1=O | 1.69% and -31.8% |  |  |  | 18.6 µM (active) |  | 7.42 µM (active) | 23.5 µM (active) | 18.6 µM (active) | 
13 | N#Cc1ccnc(Nc2cc(C3CCN(C4COC4)CC3)cc(N3CCC(F)(F)C3)n2)c1 |  |  | 2.95 µM (active) | 2.95 µM (active) | 4.17 µM (active) |  | 0.235 µM (active) | 0.833 µM (active) | 8.33 µM (active) | 27.2 µM (active)
14 | Cc1c(C)c2c(c(C)c1O)CCC(C)(COc1ccc(CC3SC(=O)NC3=O)cc1)O2 (stereo not drawn) | -7.34% |  | inactive | inactive | inactive |  | inactive | 18.6 µM (active) | inactive | 
15 | CC(C)c1ccccc1Cc1cc(C(=O)Nc2ccc(S(=O)(=O)c3ccccc3C(C)(C)C)cc2)c(O)c(O)c1O | -33% |  | 10.5 µM (active) | 9.34 µM (active) |  |  | 10.5 µM (active) |  | 4.68 µM (active) | 
16 | COc1cccc2c1CCCC2CCCN1CCN(C2CCCCC2)CC1 (stereo not drawn) | 0.872% |  |  | 5.9 µM (active) | inactive |  | 16.6 µM (active) |  | 11.8 µM (active) | 
17 | N#CC1(c2ccc(NC(=O)c3cccnc3NCc3ccncc3)cc2)CCCC1 | -7.07% |  | inactive | inactive | inactive |  | 14.8 µM (active) |  | inactive | 
18 | CC1(C)O[C@@H]2C[C@H]3[C@@H]4CCC5=CC(=O)C=C[C@]5(C)[C@@]4(F)[C@@H](O)C[C@]3(C)[C@]2(C(=O)CO)O1 | -9.6% |  | inactive |  |  |  | inactive | inactive | inactive | 
19 | COC(=O)C1=C(C)NC(C)=C(C(=O)OCCN2CCN(C(c3ccccc3)c3ccccc3)CC2)C1c1cccc([N+](=O)[O-])c1 (stereo not drawn) | -17.6% |  | inactive | 26.3 µM (active) |  |  | 18.6 µM (active) | 23.5 µM (active) | 20.9 µM (active) | 
20 | Nc1ccn([C@@H]2CS[C@H](CO)O2)c(=O)n1 | -9.96% |  | inactive | inactive | inactive |  | inactive | inactive | inactive | 
21 | Cc1[nH]nc2ccc(-c3cncc(OC[C@@H](N)Cc4ccccc4)c3)cc12 |  |  | 0.468 µM (active) | 0.833 µM (active) | 1.18 µM (active) |  | 0.132 µM (active) | 0.662 µM (active) | 1.18 µM (active) | 21.7 µM (active)
